Compound activity as filed in PubChem.
Shown is part of a subset that was picked to be rich in hits.
AmpC inh no detg – AmpC beta-lactamase inhibition without detergent | P00811 | AmpC nitrocefin hydrolysis, absorbance 480 nm, 0.0001% Triton | Potency, µM (series often up to 57.1 µM), usual class: inhibitors | 0.52% of 330,000 active | AID 485341; note: nearly all actives have a fitted effect of over 20% in size
Target sequence (P00811 whole entry, looked up): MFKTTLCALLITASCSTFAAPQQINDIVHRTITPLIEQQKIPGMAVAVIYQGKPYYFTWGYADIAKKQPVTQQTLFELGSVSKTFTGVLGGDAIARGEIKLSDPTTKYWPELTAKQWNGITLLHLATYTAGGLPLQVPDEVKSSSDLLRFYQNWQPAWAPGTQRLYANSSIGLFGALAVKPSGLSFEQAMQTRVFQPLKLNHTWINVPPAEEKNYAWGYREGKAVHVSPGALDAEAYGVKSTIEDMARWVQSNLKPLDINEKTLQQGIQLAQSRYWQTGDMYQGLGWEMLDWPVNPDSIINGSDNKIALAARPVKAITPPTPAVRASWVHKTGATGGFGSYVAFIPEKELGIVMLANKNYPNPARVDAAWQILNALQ
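AmpC (5.3 nM in the dispensed reagent) in 20 mM phosphate pH 7.0 with 0.01% (detergent screen) or 0.0001% Triton X-100 was preincubated with compounds for 15 min at room temperature. Nitrocefin was then added from an 800 uM solution, and hydrolysis was followed at 480 nm.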
AmpC detergent – AmpC beta-lactamase inhibition with detergent present. P00811. AmpC hydrolysis of nitrocefin, absorbance 480 nm, 0.01% Triton. Potency, µM (highest dose often 114 µM), usual class: inhibitors. 0.041% of 370,000 active. AID 485294; note: nearly all actives have a fitted effect of over 25% in size
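20 mM phosphate pH 7.0 + 0.01% (detergent screen) or 0.0001% Triton X-100; 5.3 nM AmpC reagent; cpd preinc 15 min RT; nitrocefin (800 uM stock) to start; A480 q20 s × 4 min; Activity was normalised to no-enzyme and no-compound control wells.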
NS1 inh – blocks influenza NS1 protein function; Potency, µM (top dose mostly 46.1 µM); 0.4% of 270,000 active; AID 2326; calls by dose curve; note: actives are rising curves; nearly all actives have a fitted effect of over 50% in size
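Growth recovery, yeast-based: influenza A NS1 expressed in S. cerevisiae causes slow growth, and suppressors are detected by OD600. The parent strain without NS1 is used as positive control.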
Cycloheximide cs – affects cycloheximide protein synthesis inhibition readout, counter-screen; AID 2314; max response, %; cell reporter, cycloheximide protein synthesis inhibition counterscreen; 12% of 300,000 active; in the data active = max response mostly above about 13%, no sharp cut-off; inactive = mostly below about 14%; note: read at 38.3 µM for the half of the compounds with a filed dose
Shiga toxin inh – inhibitors of Shiga toxin in Vero cells; Vero cells, Shiga toxin protein synthesis inhibition reporter; inhibition, % at 38.7 µM; AID 2315; 9.2% of 290,000 active; in the data active = inhibition mostly above about 28%, no sharp cut-off; inactive = mostly below about 43%
Each line names hits and unclear results; the compound was inactive in the other large screens. Unless noted, calls come from the whole dose curve; as a rule, active = well fitted curve in the direction sought with a large enough effect; inconclusive = small, poorly fitted or top-dose-only effect, or another doubt; inactive = no such curve, though single readings can be large; an effect the other way counts as inactive or inconclusive.

O=C(COC(=O)c1cnccn1)Nc1cc(S(=O)(=O)N2CCOCC2)ccc1Cl	none (no result: AmpC detergent, NS1 inh, Cycloheximide cs, Shiga toxin inh)
CCSc1nnc(NC(=O)c2c(C)noc2C)s1	Cycloheximide cs 16
CCOc1ccc2oc(C(=O)NCc3ccccc3CN3CCCC3)c(C)c2c1	none (no result: NS1 inh, Cycloheximide cs, Shiga toxin inh)
c1ccc2c(-c3nc(C4CCCCC4)no3)cc(-c3ccncc3)nc2c1	none
CC(/C=C/c1ccc(N(C)C)cc1)=N\N=C(/N)SC1CC(=O)N(c2ccc(C(=O)O)cc2)C1=O (stereo unspecified)	NS1 inh inconclusive, Cycloheximide cs 45, Shiga toxin inh 70
CCOC(=O)C1=C(C)NC(=O)N[C@@H]1c1coc2cc(C)cc(C)c2c1=O	none (no result: AmpC inh no detg, AmpC detergent, Cycloheximide cs, Shiga toxin inh)
COc1ccc(-c2cc3nc(-c4ccc(Br)cc4)cc(C(F)(F)F)n3n2)cc1	none (no result: AmpC inh no detg, NS1 inh, Cycloheximide cs, Shiga toxin inh)
COc1ccccc1NC(=O)CSc1nc(O)c(C/C=C/c2ccccc2)c(=O)[nH]1	none (no result: AmpC inh no detg, NS1 inh, Cycloheximide cs, Shiga toxin inh)
CC(=O)c1ccc(N2CCN(C(=O)CCCc3nc4ccccc4s3)CC2)cc1	none
O=C(NC(=S)Nc1ccc2cn[nH]c2c1)c1ccccc1	Cycloheximide cs 41, Shiga toxin inh 79 (no result: NS1 inh)
O=C(CI)Nc1cccc2cccnc12	none (no result: AmpC inh no detg, AmpC detergent, NS1 inh)
O=C(Cn1nnc(-c2ccccc2)n1)N1CCCCC1	Cycloheximide cs 38, Shiga toxin inh 47
CN(C)S(=O)(=O)c1ccc2nc(NC(=O)c3cccs3)sc2c1	Cycloheximide cs 41.2, Shiga toxin inh 70.4
CC(=O)Nc1cccc(NC(=O)c2ccc(C(=O)Nc3cccc(NC(C)=O)c3)nc2)c1	none
Cc1ccc(-c2c(C(=O)N3CCN(c4cc(Cl)ccc4C)CC3)oc(=O)c3ccccc23)cc1	none (no result: AmpC inh no detg, NS1 inh, Cycloheximide cs, Shiga toxin inh)
O=C(c1cccc(Br)c1)N1CCN(C(=O)N2CCOCC2)CC1	none
Cc1cc(C)c2c(N)c(C(=O)NCC3CCCCC3)sc2n1	Cycloheximide cs 35, Shiga toxin inh 130
CCOc1ccc(NC(=O)CSc2oc(-c3ccc(C)cc3)nc2S(=O)(=O)c2ccc(C)cc2)cc1	none (no result: AmpC inh no detg, NS1 inh, Cycloheximide cs, Shiga toxin inh)
Cc1cc(C(=O)Cn2ncc(Cl)c(Cl)c2=O)c(C)n1CC(F)(F)F	Cycloheximide cs 24
O=C(N/N=C/c1ccc(Br)cc1)c1cc[n+]([O-])cc1	none
O=S(=O)(Cc1ccccc1)c1ccccc1-c1nnc(-c2ccccc2)o1	none
O=C(Cc1ccccc1)Nc1nnc(-c2ccccc2)o1	none
OC1(c2cccc(C(F)(F)F)c2)CCN(c2ccc(-c3ccccc3)nn2)CC1	Cycloheximide cs 38, Shiga toxin inh 67
Cc1cccc(C)c1OCc1cc(C(=O)N2CCC(c3ccncc3)CC2)no1	Cycloheximide cs 37, Shiga toxin inh 58
CCC(=O)OCc1cc(=O)oc2ccc3ccccc3c12	AmpC detergent inconclusive
O=C(O/N=C(\c1ccccc1)c1ccccn1)c1cccc2ccccc12	AmpC detergent inconclusive, Cycloheximide cs 14.2
O=C(Nc1ccc(N2CCN(Cc3ccccc3Cl)CC2)cc1)c1cccnc1	none
O=C(COc1ccc(Cl)cc1)NCCc1csc(-c2ccc(C(F)(F)F)cc2)n1	none (no result: AmpC inh no detg, NS1 inh, Cycloheximide cs, Shiga toxin inh)
O=C(N/N=C/C1CCCCC1)c1ccccn1	Cycloheximide cs 49, Shiga toxin inh 166
COc1ccc2c(CC(=O)N3CCc4ccccc43)coc2c1	Cycloheximide cs 42, Shiga toxin inh 66
COc1ccc2nc(SCC(=O)NCc3ccc(F)cc3)[nH]c2c1	none
Fc1ccc(-c2cnc[nH]2)cc1	Cycloheximide cs 23
CC1CCCN(C(=O)CCc2ccccc2)C1 (stereo unspecified)	Cycloheximide cs 9.3, Shiga toxin inh active
COc1ccccc1OCC(=O)Nc1ccc(-c2nnc(-c3ccco3)o2)cc1	none
Cc1cccc(NC2=NCCCS2)c1	none
CCCCOc1ccc(C(=O)NCCc2ccccc2)cc1	Cycloheximide cs 41.8, Shiga toxin inh 91.4
CCN(CC)c1ccc(/C=N/n2nnnc2N)c(O)c1	Cycloheximide cs 14
COc1ccc(CNC(=O)CSCc2ccccc2Cl)cc1	Cycloheximide cs 62, Shiga toxin inh 66
Cc1ccnc(NC(=O)CCC(=O)N(CC(=O)NC2CCCCC2)C2CCCC2)c1	none
Cc1cccc(-c2nnc(NC(=O)c3ccco3)s2)c1	Cycloheximide cs 21
C/C(=N/Nc1ccccc1[N+](=O)[O-])c1ccc(C)c([N+](=O)[O-])c1	Cycloheximide cs 16
